Among all 370,000 compounds or so, about 3,800 (1%) were called active. Cut-off read from the data, not from the text of the source: active = activation above about 7.8%; inactive = the rest. What follows is part of a selection rich in actives, with near analogues and random picks from the rest.
Experiment: SMARCA2 (BRM) function activators, primary screen, cell-based, luminescence, high throughput (AID 652017);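 note: 0% = vehicle wells and 100% = reference activator wells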
Details: MG213 cells, MMTV-luciferase reporter, dexamethasone, overnight; at 9.1 µM; active compounds read high
For `O=C(NC1CCC1)c1ccc(C#CC2CC2)cn1`, the activation was 1.34% (inactive). With `Cc1nnc(NC(=O)CSc2nccn2-c2cccc(C)c2C)s1` the activation was -0.75% (inactive). For `Cc1c(C(=O)Nc2cccc(-c3nnc4n3CCCCC4)c2)oc2ccccc12`, the activation was -1.34% (inactive). With `O=C(CCCc1ccccc1)NCc1ccccc1` the activation was 8.27% (active). For `CCc1cc(C(c2ccccc2OC)N2CCOCC2)c(NC(=O)c2ccccc2)s1` (stereo not given), the activation was -0.4% (inactive). In the case of `CC(=O)Oc1ccc(-c2cccc(C(=O)N3CCCCC3)c2)cc1`, the activation is reported as 1.59% (inactive). For `O=C(N1CCOCC1)N1CC[C@H]2[C@H](CCCN2Cc2ccc(F)cc2)C1`, the activation was -1.37% (inactive). With `COc1ccccc1CN(C)C(=O)c1cc2ccccc2o1` the activation was -0.29% (inactive). With `CCC(C)Sc1nc(C)nc2c1c(=O)n(C)c(=O)n2C` (stereo not given) the activation was -1.47% (inactive). With `CC1CCC(NS(=O)(=O)c2ccc3c(c2)CC(=O)N3)CC1` (stereo not given) the activation was -2.52% (inactive). With `COc1ccc(C(=O)CSc2nnc(-c3cnccn3)n2-c2ccc(C)cc2)cc1` the activation was -2.56% (inactive). For `COc1cccc(Cn2cc(COC(=O)Nc3ccc(F)cc3)nn2)c1`, the activation was -0.28% (inactive). With `COC(=O)[C@]12C[C@H](CC(=O)NCc3cccs3)C(=O)N(CCc3ccc(OC)c(OC)c3)C1=C[C@H](C(C)C)O[C@@H]2C1CC1` the activation was -3.39% (inactive). For `COc1ccnc(NC(=S)N2CCN(c3ncc(C(F)(F)F)cc3Cl)CC2)c1`, the activation was -3.61% (inactive). With `O=C(Cc1ccc(Br)cc1)NCCN1CCOCC1` the activation was 5.26% (inactive). In the case of `CCOc1ncccc1C(=O)OCC(=O)N1c2ccccc2CC1C` (stereo not given), the activation is reported as -1.56% (inactive). With `O=Cc1ccc(OCc2cn3ccccc3n2)cc1` the activation was -6.54% (inactive). In the case of `COc1ccc(-c2cc3ncccc3cn2)cc1`, the activation is reported as 8.94% (active). In the case of `CC(C)COc1ccc(C(=O)NNC(=O)CCC(=O)c2cccs2)cc1`, the activation is reported as 0.68% (inactive). With `COC(=O)c1cc2c(N)c(C(=O)c3ccc(Cl)cc3)sc2nc1C(OC)OC` the activation was -4.26% (inactive). With `Cc1ccc(Cn2cc(CN3[C@@H](CC(C)C)COc4ccc(Cl)cc4S3(=O)=O)nn2)cc1` the activation was 0.91% (inactive). In the case of `O=C(NCCc1ccco1)c1ccc(OCc2cn3ccccc3n2)cc1`, the activation is reported as 6.76% (inactive). With `CCCOc1ccc(Oc2c(Cl)cnn(Cc3cccc4ccccc34)c2=O)cc1` the activation was -0.93% (inactive). For `Cc1ccccc1OCCOc1ccc([N+](=O)[O-])cc1/C=N/n1cnnc1`, the activation was -1.85% (inactive). With `COc1ccc(S(=O)(=O)Nc2ccc3c(c2)C(=O)N([C@H](C)CO)C[C@H](C)[C@@H](CN(C)C)OCCCC[C@H](C)O3)cc1` the activation was -4.35% (inactive). With `O=C(CN1CCCc2ccccc21)NCc1ccc(F)cc1` the activation was 4.7% (inactive). In the case of `Cc1ccccc1CS(=O)(=O)Cc1ccc(C(=O)Nc2ccc(Cl)cc2)o1`, the activation is reported as -8.47% (inactive). With `CCOC(=O)[C@]12CCCC3=C1N(CCC3)C(=O)[C@@H](CC(=O)NCc1cccs1)C2` the activation was -4.78% (inactive). With `Cc1ccc(-c2nnc(SCC(=O)Nc3ccc(Oc4ccccc4)cc3)n2Cc2ccco2)cc1` the activation was -4.83% (inactive). In the case of `CCN(CC)CCOC(=O)c1ccc(NC(=O)CNC(=O)c2ccccc2)cc1`, the activation is reported as -3.5% (inactive). For `CC(C)C[C@H]1CNC(=O)C(=O)N1C[C@@H]1CCCN1C[C@H](Cc1ccccc1)N1C[C@H](CC(C)C)N(CC2CCCCCC2)C(=O)C1=O`, the activation was -3.56% (inactive). In the case of `O=C(c1cc(-c2ccc(O)cc2)on1)N1CCOCC1`, the activation is reported as 10.1% (active). In the case of `COC(=O)C[C@@H]1CC[C@H]2[C@@H](COc3ccc(NS(=O)(=O)CC(F)(F)F)cc3C(=O)N2C)O1`, the activation is reported as -3.47% (inactive). With `COCC(=O)N[C@@H]1C[C@@H]2O[C@@H](CO)CC[C@@H]2O[C@@H]1CCc1ccc(-c2ccccc2)cc1` the activation was 0.63% (inactive). In the case of `CCN(C(=O)[C@@H](C1CC1)[C@@H](O)c1ccc2ccccc2c1)c1ccccc1`, the activation is reported as -7.28% (inactive). For `CN(C)Cc1cn(-c2ccc(-c3noc4c3C(=O)N(CC(=O)N3CCOCC3)CC4)cc2)nn1`, the activation was -2.05% (inactive). In the case of `CCCCCCN1CCS(=O)(=O)N(Cc2ccc(C(F)(F)F)cc2)C(C(=O)OC)C1` (stereo not given), the activation is reported as -1.27% (inactive). For `CCC(=O)OCCCN1C(=O)CCC12CCC(c1ccccc1)CC2` (stereo not given), the activation was -3.5% (inactive). For `CC(C)(C)OC(=O)NCCc1ccccc1/C=C/S(=O)(=O)NCc1ccc(F)cc1`, the activation was -3.29% (inactive). With `O=C(NCCS(=O)(=O)NCc1ccc(Cl)cc1)c1ccccc1` the activation was -0.89% (inactive). In the case of `Cc1c(N=Nc2ccc(N(C)C)cc2)c(=O)n(-c2ccccc2)n1C`, the activation is reported as 7.84% (active). For `COc1ccc(S(=O)(=O)NC(=O)C2(C)CCN2C(=O)c2ccccc2CCc2ccccc2)cc1` (stereo not given), the activation was -0.47% (inactive). With `c1ccc2cc3c(NCCN4CCOCC4)ccnc3cc2c1` the activation was 15.8% (active). With `CCC(=O)Nc1ccc2c(c1)C(=O)N(C)[C@H]1CC[C@H](CC(=O)NCCOC)O[C@@H]1CO2` the activation was -1.86% (inactive). For `Cc1ccc(NS(=O)(=O)c2ccc(C(C)C)cc2)cc1S(=O)(=O)N1CCOCC1`, the activation was -0.94% (inactive). With `CCCCn1nnnc1C(c1cc2ccccc2o1)N(C)Cc1ccc(Cl)c(Cl)c1` (stereo not given) the activation was 8.8% (active). With `COc1ccc(COCC(O)CN2CCC(C(N)=O)CC2)cc1` (stereo not given) the activation was -2.59% (inactive). In the case of `O=C(CSc1cccc[n+]1[O-])c1ccc(-c2ccccc2)cc1`, the activation is reported as 1.84% (inactive). In the case of `O=C(CSc1nc2sc3c(c2c(=O)n1-c1ccccc1)CCCC3)NN=Cc1ccc(OCc2ccccc2)cc1`, the activation is reported as -2.96% (inactive). With `CC(NCc1ccco1)C(=O)N1CCCCC1` (stereo not given) the activation was -2.78% (inactive). In the case of `CCOC(=O)c1cnc2sccn2c1=O`, the activation is reported as -1.74% (inactive). For `O=C(CCCCCn1c(=S)[nH]c2ccsc2c1=O)NC1CCCCC1`, the activation was 8.72% (active). For `COC(=O)c1cc(S(=O)(=O)N2CCN(C(=O)C3CCCO3)CC2)cn1C` (stereo not given), the activation was -1.22% (inactive). For `COc1ccc(Sc2ccc(NC(=O)c3cccc(Cl)c3)cc2C#N)cc1`, the activation was -0.62% (inactive). With `Nn1c(SCC(=O)N2c3ccccc3Sc3ccccc32)nnc1-c1n[nH]c2c1CCC2` the activation was -2.45% (inactive). In the case of `COC(=O)[C@]12C[C@H](CC(=O)NCCCN3CCCC3=O)C(=O)N(CCc3ccc(OC)c(OC)c3)C1=C[C@H](COCc1ccccc1)O[C@@H]2C`, the activation is reported as -2.89% (inactive). For `CCC1CO/C(=C(\C(=C(Cl)Cl)N2CCOCC2)[N+](=O)[O-])N1` (stereo not given), the activation was -2.15% (inactive). With `COc1ccc(C(CNC(=O)c2ccc(NS(=O)(=O)c3ccc(F)c(C)c3)cc2)N(C)C)cc1` (stereo not given) the activation was -1.05% (inactive). For `O=C(Nc1ccc(F)cc1)c1cc2c(s1)CCCC2`, the activation was 10.2% (active). In the case of `Cc1ccccc1OCCC(=O)Nc1c(C)n(C)n(-c2ccccc2)c1=O`, the activation is reported as -3.07% (inactive). In the case of `Cc1ccc(F)c(NC(=O)CCOc2ccccc2C)c1`, the activation is reported as -0.21% (inactive). In the case of `CC1CC(C)CN(CCC(=O)Nc2ccc3c(c2)CCC3)C1` (stereo not given), the activation is reported as -0.27% (inactive). With `Cc1cc(NC(=O)[C@H](C)NC(=O)c2ccco2)ccc1Br` the activation was -1.37% (inactive). For `Cc1cc(C(=O)NNC(=S)Nc2ccccc2C)cs1`, the activation was 8.64% (active). For `O=C(CSc1nnc(-c2cccc(Cl)c2)n1Cc1ccco1)Nc1ccc(OCc2ccccc2)cc1`, the activation was -5.35% (inactive). For `Cc1cc(=O)[nH]c(SCC(=O)Nc2ccc(F)cc2F)n1`, the activation was -4.89% (inactive). In the case of `Cc1cc(-c2n[nH]c(=S)n2/N=C/C(Br)=C/c2ccccc2)n[nH]1`, the activation is reported as 12.8% (active). With `Cc1ccc(/C=N/NC(=O)C(NC(=O)c2ccccc2)c2n[nH]c(=O)c3ccccc23)cc1` (stereo not given) the activation was -1.07% (inactive). With `COc1ccc(-c2csc(Cc3nc(O)cs3)n2)cc1` the activation was 16.8% (active). In the case of `N#Cc1ccccc1OC[C@@H](O)CN1CCC(C(O)(c2ccccc2)c2ccccc2)CC1`, the activation is reported as -4.74% (inactive). In the case of `CC(C)N1CCCCC(NC(=O)C(C)(C)C)C1=O` (stereo not given), the activation is reported as 0.13% (inactive). For `CC(C)(C)c1ccc(NC(=O)NCc2ccco2)cc1`, the activation was 8.76% (active). For `CCCNC(=O)Nc1ccc2c(c1)C(=O)N(C)[C@H]1CC[C@H](CC(=O)NCC3CCCCC3)O[C@@H]1CO2`, the activation was -2.38% (inactive). In the case of `CC(=O)Nc1ccc(S(=O)(=O)NCC2CCC(C(=O)NCCc3ccccc3)CC2)cc1` (stereo not given), the activation is reported as -3.64% (inactive). With `O=C(Nc1nc2ccc(Cl)cc2s1)c1cc(-c2ccc(Cl)cc2)nc2ccccc12` the activation was -3.62% (inactive). For `COc1ccc(Cn2cccc(NC(=O)Nc3ccc(C#N)cc3)c2=O)cc1`, the activation was -4.78% (inactive). With `C[C@H](C(=O)N(C)c1ccccc1)[C@@H](O)c1ccc(Cl)cc1` the activation was -0.55% (inactive). In the case of `CCc1ccc[n+](-c2nc([O-])sc2C=O)c1`, the activation is reported as 8% (active). In the case of `Cc1cc(C)c2nc3nc(C)cc(C)c3c(N)c2c1`, the activation is reported as 22.7% (active). In the case of `CCOC(=O)C(C)n1cnc2c(nnn2-c2ccc(F)cc2)c1=O` (stereo not given), the activation is reported as 0.38% (inactive). With `Cc1ccc(S(=O)(=O)N2CCC(C(=O)N3CCCCCCC3)CC2)cc1` the activation was -3.84% (inactive). With `Cc1ccc(S(=O)(=O)c2c[nH]c3ccc(Cl)cc3c2=O)cc1` the activation was 10.9% (active). For `COc1ccc(NC(=O)C(C)SCc2ccccc2)cc1` (stereo not given), the activation was -0.97% (inactive). For `CN(CCO)c1cccc2c1S(=O)(=O)N(Cc1cn(Cc3ccc(C(F)(F)F)cc3)nn1)Cc1ccccc1O2`, the activation was 3.38% (inactive). In the case of `Cc1cccc(CSc2ccc(-c3cccs3)nn2)c1`, the activation is reported as 9.78% (active). With `COc1cccc(CNC(=O)C2CCCN(c3nc4ccccc4o3)C2)c1OC` (stereo not given) the activation was -3.99% (inactive). For `C[C@H](NC(=O)c1ccccc1Cl)C(=O)OCCOc1cccc(Cl)c1`, the activation was -0.67% (inactive). With `Cc1ccc(Nc2cc(C)nc3c(C)ccc([N+](=O)[O-])c23)cc1` the activation was -1.39% (inactive). For `N#Cc1ccccc1NC(=O)c1cccc(COc2ccc(Cl)cc2Cl)c1`, the activation was 9.56% (active). For `Cc1cccc(C(=O)N2CCN(S(=O)(=O)N3CCCCC3)CC2)c1`, the activation was 3.31% (inactive).
